# Rows were chosen to be rich in hits. Some 4.1% of all compounds tested hit in one or more screens of this group.
# DAX1 inh-1: blocks DAX1 repression of SF-1 activated StAR promoter; actives 1.1% (n = 370,000); inhibition, % at 6.8 µM; AID 652010; HEK293T StAR-luciferase reporter, SF-1/DAX-1 repression relief;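 active = inhibition above the mean over all tested compounds plus 3 SD, cut at about 3.6% in these data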;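 also: 0% = DAX-1 cells with DMSO and 100% = cells lacking DAX-1 with DMSO; higher inhibition means more luminescence from relief of DAX-1 repression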
# DAX1 inh-2: inhibits human nuclear receptor DAX1; HEK293 Gal4-DAX1 luciferase reporter, luminescence; inhibition, % at 6.75 µM; actives 0.99% (n = 340,000); AID 504766;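 active = inhibition above the mean over all tested compounds plus 3 SD, cut at about 4.2% in these data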;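 also: 0% = DAX1-transfected cells with DMSO and 100% = empty-vector control cells with DMSO; inhibition shows as a rise in luminescence from relieved DAX1 repression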
# Target sequence (P51843 207-470 limits assumed): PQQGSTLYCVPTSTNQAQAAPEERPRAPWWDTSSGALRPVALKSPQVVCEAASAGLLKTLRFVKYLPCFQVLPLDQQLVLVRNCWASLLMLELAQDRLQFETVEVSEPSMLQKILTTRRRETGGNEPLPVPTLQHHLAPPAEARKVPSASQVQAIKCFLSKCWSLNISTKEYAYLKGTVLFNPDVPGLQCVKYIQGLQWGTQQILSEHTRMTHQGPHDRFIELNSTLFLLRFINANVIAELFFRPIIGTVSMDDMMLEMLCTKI
# hcDAF-12 act: activates DAF-12 receptor from parasite H. contortus. activation, % at 6.8 µM. HEK293 hcDAF-12 lit1-tk-luc reporter, luminescence; 0% DMSO, 100% Δ7-dafachronic acid. AID 652067. actives 1.4% (n = 370,000);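 active = activation above the mean of all tested compounds plus 3 SD, cut at about 5.5% in these data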;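 also: 100% = response to 3 µM Δ7-dafachronic acid high control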
# hgDAF-12 ag: hgDAF-12 agonism, primary luciferase screen; actives 1.8% (n = 370,000); HEK293 GAL4-hgDAF12 UAS-luciferase reporter, agonist luminescence; normalized to butyrate control; activation, % at 6.8 µM; AID 687014;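 active = activation above a cutoff set at the mean of all screened compounds plus 3 SD, cut at about 10% in these data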;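 also: 0% = DMSO wells and 100% = sodium butyrate wells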
# ssDAF12 agonist: activates DAF-12 receptor from parasite S. stercoralis; actives 1% (n = 370,000); activation, % at 6.8 µM; HEK293 ssDAF-12/GRIP1 lit1-tk-luc reporter, luminescence; % of 3 µM dafachronic acid response;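 active = activation above the mean over all tested compounds plus 3 SD, cut at about 0.9% in these data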;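 also: 0% = DMSO-only wells and 100% = 3 µM delta7-dafachronic acid wells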
# DAX1 inh confirm: confirmation of human DAX1 (NR0B1) inhibitors; shares compounds with DAX1 inh-1; HEK293T StAR-promoter luciferase reporter, SF-1/DAX-1 repression; inhibition, % at 6.8 µM; actives 87% (n = 2,400);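 active = inhibition above the average of every tested compound plus 3 SD, cut at about 3.8% in these data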;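 also: 0% = DAX-1 cells with DMSO and 100% = no DAX-1 control cells with DMSO; active compounds raise luminescence by relieving repression of the StAR reporter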
# SF1 mutant ctr: counter-screen for DAX1 inhibitors: nonselective inhibitors with SF-1 AF2 mutant; shares compounds with DAX1 inh-1; HEK293 StAR-luciferase, luminescence; inhibition, % at 6.8 µM; actives 78% (n = 2,400); AID 652136;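 active = inhibition above the mean of all tested compounds plus 3 SD, cut at about 3% in these data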;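 also: 0% = DAX-1 transfected cells with DMSO and 100% = cells without DAX-1 with DMSO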
# LXRb hcDAF ctr: LXR-beta agonism as hcDAF-12 counter-screen; shares compounds with hcDAF-12 act; HEK293 Gal4-LXR tk-luc reporter, luminescence, 24 h; normalized: DMSO 0%, positive control 100%; activation, % at 6.8 µM; 3,400 tested, under 10 active; AID 743027;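 active = mean percent activation of the reporter above a cutoff set as the average over tested compounds plus their standard deviation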
# Target sequence (P55055 whole entry, looked up, the tested form may be a part): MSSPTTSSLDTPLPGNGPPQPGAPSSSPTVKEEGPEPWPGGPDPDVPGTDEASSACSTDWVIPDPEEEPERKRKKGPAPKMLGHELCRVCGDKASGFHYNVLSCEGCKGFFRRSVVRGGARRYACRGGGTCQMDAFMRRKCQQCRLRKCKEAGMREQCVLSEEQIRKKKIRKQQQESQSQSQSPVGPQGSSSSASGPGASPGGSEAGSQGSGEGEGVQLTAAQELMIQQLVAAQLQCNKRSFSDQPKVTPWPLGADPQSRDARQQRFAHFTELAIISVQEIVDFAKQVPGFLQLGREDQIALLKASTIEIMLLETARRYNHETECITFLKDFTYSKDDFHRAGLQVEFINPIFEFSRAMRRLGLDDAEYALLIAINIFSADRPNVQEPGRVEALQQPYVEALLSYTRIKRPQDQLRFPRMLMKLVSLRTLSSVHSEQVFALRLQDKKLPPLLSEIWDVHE
# hcDAF12 conf: confirmation of H. contortus DAF-12 agonists; shares compounds with hcDAF-12 act; HEK293 hcDAF-12 lit1-tk-luc reporter, luminescence; % of Δ7-dafachronic acid response; activation, % at 6.8 µM; actives 61% (n = 3,400);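 active = mean activation across triplicate tests above the threshold derived from the earlier primary screen, cut at about 5.5% in these data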;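 also: 0% = DMSO only wells and 100% = 3 µM Δ7-dafachronic acid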
# hgDAF12 conf: confirmation of H. glycines DAF-12 agonists. shares compounds with hgDAF-12 ag. HEK293 GAL4-hgDAF12 luciferase reporter, agonist mode; percent of butyrate response. activation, % at 6.8 µM. actives 80% (n = 3,300). AID 743050;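 active = mean activation over triplicate wells above the hit cutoff derived from the earlier primary screen, cut at about 11% in these data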;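 also: 0% = DMSO low control and 100% = 2 mM sodium butyrate high control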
# LXRb DAF12 ctr: LXR-beta agonism as DAF-12 counter-screen; shares compounds with hgDAF-12 ag; HEK293 Gal4-LXR luciferase reporter, 24 h; activation, % at 6.8 µM; 3,300 tested, under 10 active; AID 743051;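 active = mean activation of the triplicate above a set limit carried over from the primary screen, none filed active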
# Starred values were filed as active, the others as inactive; nt = no result shown.
SMILES,DAX1 inh-1,DAX1 inh-2,hcDAF-12 act,hgDAF-12 ag,ssDAF12 agonist,DAX1 inh confirm,SF1 mutant ctr,hgDAF12 conf,LXRb DAF12 ctr,others
N=C1N(C(=O)OCc2ccccc2)/C(=C\C2=CCCCC2)C(Cc2ccccc2)N1Cc1ccccc1 (stereo not given),-1,nt,0,-1,-1,nt,nt,nt,nt,
c1ccc(-c2csc(Nc3ncccn3)n2)cc1,2,2,6,9,-1,nt,nt,nt,nt,
Cc1ccc(C(=O)C(C)OC(=O)c2ccccc2[N+](=O)[O-])cc1 (stereo not given),6.1*,1,4,18*,0,15*,9.8*,15*,1,
CNC(=O)c1cc2c(s1)CCCCCC2,0,1,0,-2,-1,nt,nt,nt,nt,
C=CCc1cccc(CNc2nc3ccccc3n2CC)c1O,-1,0,-1,3,-1,nt,nt,nt,nt,
CC(C)(C)S(=O)(=O)N1C[C@@H]2CC(=O)C(CCO)=C2[C@H]1CCO,-2,nt,0,1,0,nt,nt,nt,nt,
Cc1ccc(NC(=O)N2CCc3ccccc3C2)cc1C,6.6*,2,4,14*,-1,8.6*,5.5*,13*,0,
NC(=O)c1cc(Cl)ccc1OCC(=O)Nc1ccc2c(c1)OCO2,12*,1,2,16*,0,12*,8.7*,15*,1,
COC(=O)[C@]1(CNC(=O)C(C)(C)C)CC(=O)N(C)[C@@H]1c1ccccc1,0,nt,-1,-3,-1,nt,nt,nt,nt,
C(=N\Nc1nc2ccccc2s1)/c1ccc2c(c1)OCO2,8.2*,2,17*,17*,4.5*,19*,12*,24*,1,LXRb hcDAF ctr=2;hcDAF12 conf=9.6*
C/C(CC(=O)Nc1ccccn1)=N\NC(=O)c1ccc2ccccc2c1,0,0,1,3,-1,nt,nt,nt,nt,
Cc1ccc(CSc2ncnc3c2cnn3-c2ccccc2)cc1,0,1,2,-1,-2,nt,nt,nt,nt,
N#C/C(=N\Nc1ccc(F)cc1)C(=N)N1CCCCCC1,7.0*,4.4*,9.2*,14*,0,15*,4.0*,18*,1,LXRb hcDAF ctr=1;hcDAF12 conf=7.3*
O=C(Nc1nc2c(s1)CCCC2)c1ccc2ncsc2c1,8.0*,0,6.2*,16*,1.0*,10*,3.2*,12*,1,
C[C@H]1C(C(=O)N(C)C2CCCCC2)=Cc2c(n(-c3ccc(F)cc3)c(=O)n2CCCOc2ccccc2)C=C1c1ccccc1,1,nt,-2,1,0,nt,nt,nt,nt,
Cc1cc(C(=O)NNC(=O)c2cccs2)c(C)o1,0,0,0,-1,-1,nt,nt,nt,nt,
CCCCOc1ccc(-c2cnc3ccccc3n2)cc1,6.8*,1,9.0*,23*,0,14*,3.5*,13*,1,LXRb hcDAF ctr=2;hcDAF12 conf=6.4*
CN1[C@@H](Cc2ccccc2)COc2cc(N3CCCC3)ccc2S1(=O)=O,-3,nt,-2,-4,-2,nt,nt,nt,nt,
CCOC(=O)CSc1ccc(-c2nc3ccccc3[nH]2)cn1,-1,2,-1,5,-1,nt,nt,nt,nt,
CC1=CCC2C(=O)N(CCc3c[nH]c4ccccc34)C(=O)C2C1 (stereo not given),0,0,4,3,1,nt,nt,nt,nt,
Cc1ccc2nc(-c3cccc(Br)c3)c(Cc3ccsc3)n2c1,4.5*,nt,3,15*,-1,3,1,5,0,
COC(=O)C1CN(Cc2cn(CCOC(C)=O)nn2)CCS(=O)(=O)N1Cc1ccc(F)cc1 (stereo not given),0,nt,1,0,-1,nt,nt,nt,nt,
O=S1(=O)CC2c3ccccc3CCN2CN1Cc1ccccc1 (stereo not given),-1,nt,-3,3,0,nt,nt,nt,nt,
CC(C)CSc1ncccc1-c1nc2ccccc2[nH]1,-1,nt,-2,-1,-1,nt,nt,nt,nt,
O=C(NCc1ccccc1)[C@@H]1CCCN1C(=O)[C@H]1CCCN1C(=O)N1CCCCC1,-1,nt,0,2,-1,nt,nt,nt,nt,
SMILES,DAX1 inh-1,DAX1 inh-2,hcDAF-12 act,hgDAF-12 ag,ssDAF12 agonist,DAX1 inh confirm,SF1 mutant ctr,hgDAF12 conf,LXRb DAF12 ctr,others
COc1ccc2ccccc2c1C=Nn1c(-c2n[nH]c3c2CCC3)n[nH]c1=S,1,nt,-1,0,-1,nt,nt,nt,nt,
CN(/N=C/c1cccnc1)c1cnc2ccccc2n1,7.3*,2,12*,20*,4.2*,11*,5.8*,17*,1,LXRb hcDAF ctr=1;hcDAF12 conf=10*
Cc1cc(NC(=O)CSc2nnnn2C2CCCC2)no1,0,0,0,1,-1,nt,nt,nt,nt,
CCC(=O)Nc1cc2nn(-c3ccc(OC)cc3)nc2cc1C,5.1*,5.5*,6,16*,0,13*,3.3*,14*,1,
CCOC(=O)CC[C@H]1CC[C@]2(CCCN(C(=O)c3ccccc3)C2)O1,-1,nt,0,2,0,nt,nt,nt,nt,
C(=N\Nc1ccccn1)/c1ccc2c(c1)OCCO2,5.6*,1,6.0*,27*,1,15*,9.4*,22*,1,
Cc1ccnc(NC(=O)C2CC(=O)N(c3ccc4c(c3)OCCO4)C2)c1 (stereo not given),12*,1,4,15*,0,12*,6.2*,16*,1,
C=CCOc1ccc(/C=N/Nc2ccccn2)cc1OC,5.3*,2,1,14*,-1,4.7*,3,11*,0,
O=C(CCS(=O)(=O)c1ccccc1)NCCS(=O)(=O)c1ccccc1,0,0,-1,1,-1,nt,nt,nt,nt,
c1cncc(-c2nc3cc4ccccc4cc3[nH]2)c1,7.8*,4.6*,9.5*,21*,1.5*,11*,5.3*,21*,1,LXRb hcDAF ctr=2;hcDAF12 conf=9.6*
